Bioassay records as filed in PubChem BioAssay.
BRCT inh green = inhibitors of human BRCA1 BRCT-phosphoprotein interaction (green fluorophore) | BRCA1 BRCT-phosphopeptide binding, green fluorescence polarization | Potency, µM (titrated, usually from 76.9 µM), for inactives: top-dose activity change, negative = inhibition, actives largely listed as inhibitors | 75,000 compounds, 0.05% hits | AID 875;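 also: potency is read from the fitted curve at half-maximal effect; plate controls were peptide without protein for full effect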
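Compounds were incubated for 12 min at room temperature with a complex of 100 nM fluorescein-tagged pBACH1 decapeptide and 250 nM His-tagged BRCT protein. Buffer was phosphate pH 7.3 with EDTA, DTT and Tween 20. Disruption of binding lowers the polarization signal.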
15-hLO inh = 15-hLO (ALOX15) enzyme inhibition; P16050; purified 15hLO-1, xylenol orange hydroperoxide absorbance; Potency, µM (titrated, usually from 57.1 µM), without a hit: top-dose activity change, negative = inhibition, hits mostly inhibitors; 74,000 compounds, 1.4% hits; AID 887; also: potency is read from the fitted curve at half-maximal effect; % is scaled to controls: 0 for no effect and ±100 for the full control effect; nearly all actives have a fitted effect of over 55% in size
Target sequence (P16050 whole entry, looked up): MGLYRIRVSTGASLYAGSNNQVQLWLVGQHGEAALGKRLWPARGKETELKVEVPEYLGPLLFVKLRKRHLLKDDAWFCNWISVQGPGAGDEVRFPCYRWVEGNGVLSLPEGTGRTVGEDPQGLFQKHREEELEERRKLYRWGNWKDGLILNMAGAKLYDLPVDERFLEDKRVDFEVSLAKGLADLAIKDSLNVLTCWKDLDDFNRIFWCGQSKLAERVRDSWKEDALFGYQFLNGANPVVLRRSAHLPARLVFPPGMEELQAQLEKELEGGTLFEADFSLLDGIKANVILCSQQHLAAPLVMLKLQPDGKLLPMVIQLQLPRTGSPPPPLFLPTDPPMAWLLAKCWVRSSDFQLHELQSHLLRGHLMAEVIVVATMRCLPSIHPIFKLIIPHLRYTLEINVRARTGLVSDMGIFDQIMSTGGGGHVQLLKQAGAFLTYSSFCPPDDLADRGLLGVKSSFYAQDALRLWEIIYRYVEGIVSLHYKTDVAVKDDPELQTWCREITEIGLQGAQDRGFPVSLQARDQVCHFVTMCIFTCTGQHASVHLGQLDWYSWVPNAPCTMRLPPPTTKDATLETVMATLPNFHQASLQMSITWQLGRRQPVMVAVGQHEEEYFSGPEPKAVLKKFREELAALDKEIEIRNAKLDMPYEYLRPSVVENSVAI
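Hydroperoxide formed from arachidonic acid (50 uM) by purified human 15hLO-1 (40 nM) oxidizes ferrous iron, and the ferric-xylenol orange complex is read at 573 versus 405 nm. Compounds were preincubated 15 min; reaction ran 6 min at room temperature.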
Pol III holo inh = DNA polymerase III holoenzyme inhibition | reconstituted DNA polymerase III holoenzyme replication, biochemical | Potency, µM (doses to about 57.1 µM), for the others: at the highest dose activity change, negative = inhibition | 71,000 compounds, 0.25% hits; also: potency is read from the fitted curve at half-maximal effect; % is scaled to controls: 0 for no effect and ±100 for the full control effect
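Reconstituted *E. coli* holoenzyme (0.35 nM Pol III, 1 nM beta, 154 nM SSB, 2 nM primase) was preincubated with compound for 15 min at RT. Synthesis on 1.4 nM ssM13Gori ran 35 min, then was stopped with PicoGreen/EDTA and read as dsDNA fluorescence.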
YjeE inh = inhibitors of E. coli YjeE (TsaE) | purified YjeE enzyme, qHTS inhibition assay | Potency, µM | 71,000 compounds, 0.05% hits | AID 605
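Fluorescence polarization of a BODIPY Texas Red–ADP probe (2 uM) bound to purified YjeE (10 uM) was read after 15 min room-temperature incubation with compounds. Loss of polarization marks inhibitors; ADP serves as titrated control.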
BRCT PPI red = BRCT-phosphoprotein interaction inhibition (red fluorophore); P38398; BRCT-phosphopeptide binding, red fluorescence polarization; Potency, µM (highest dose often 76.9 µM), without a hit: at the highest dose activity change, negative = inhibition, actives largely listed as inhibitors; 75,000 compounds, 0.03% hits; also: % is scaled to controls: 0 for no effect and ±100 for the full control effect
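Rhodamine-labelled pBACH1 10-mer (100 nM) bound to BRCT domain (100 nM) at pH 7.3; compounds incubated 12 min room temperature, polarization read. Free peptide defines full inhibition; unlabelled decapeptide titrated as control.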
Tau fil binding = binders of human tau filaments | 71,000 compounds, 2% hits | Potency, µM (titrated, usually from 57.1 µM), for inactives: at the top dose activity change, negative = inhibition | AID 596 | P10636 | recombinant tau filaments, thioflavin S fluorescence, 15 h; filaments grown with octadecylsulfate alongside compound;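 also: potency is read from the fitted curve at half-maximal effect; % is scaled to controls: 0 for no effect and ±100 for the full control effect; actives lower thioflavin S fluorescence by blocking filaments or displacing dye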
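Recombinant tau protein (human, 1 uM final) plus 30 uM ODS in HEPES pH 7.4 with NaCl, DTT and thioflavine S. Compound present from the start; fluorescence at 510 nm after 15 h, 37 C.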
* marks the source's active call; other numbers are inactive results; i = inactive; u = inconclusive; x = no result shown; ! = a repeat was not active; [ ] = remark or other dose. A selection: hits, their analogues and other compounds. The true share with any hit is near 3.1%. Calls follow the shape of the dose curve; as a rule, active = well fitted curve in the direction sought with a large enough effect; inconclusive = small, poorly fitted or top-dose-only effect, or another doubt; inactive = no such curve, though single readings can be large; an effect the other way counts as inactive or inconclusive.

SMILES	BRCT inh green	15-hLO inh	Pol III holo inh	YjeE inh	BRCT PPI red	Tau fil binding
Nc1ccc(-c2ccc(N)c(O)c2)cc1O	-5%	u	-4%	i	1%	5µM*
CC(=O)OCC1=C(C(=O)[O-])N2C(=O)[C@@H](NC(=O)CCC[C@@H](N)C(=O)[O-])[C@@H]2SC1.[Zn+2]	-3%	25µM*	u	u	-2%	-11%
c1ccc(CCCN2CCN(CCOC(c3ccccc3)c3ccccc3)CC2)cc1	0%	25µM*	-2%	i	-1%	-6%
CCn1c(N)c(C(=O)NC)sc1=S	0%	4µM*	-1%	i	0%	-6%
C[C@H]1[C@@H](O)[C@@H](C)/C=C\C=CCC\C=C/C=C\C=C/C=C[C@@H](O[C@H]2O[C@@H](C)[C@@H](O)[C@@H](N)[C@@H]2O)C[C@@H]2O[C@@](O)(C[C@@H](O)[C@H]2C(=O)O)C[C@@H](O)[C@@H](O)CC[C@@H](O)C[C@@H](O)C[C@@H](O)CC(=O)O[C@H]1C	2%[34.4 µM]	7.9µM*	-6%[25.6 µM]	i	0%[34.4 µM]	14%[25.6 µM]
CN(C)C1(c2nnnn2-c2ccc(Cl)cc2)CCCCC1	0%	-1%	-4%	i	-2%	-12%
CN1CCN(c2ccc(N)c(N3CCN(C)CC3)c2)CC1	-1%	-7%	-18%	i	1%	20µM*
COCc1cc(C)c(C#N)c(=S)[nH]1	-4%	1.6µM*	3%	i	-1%	3%
c1ccc2ncccc2c1	-1%	8%	0%	i	-1%	-5%
CNc1ccc2oc(C[C@@H]3O[C@@]4(CC[C@H]3C)O[C@@H]([C@@H](C)C(=O)c3ccc[nH]3)[C@@H](C)C[C@H]4C)nc2c1C(=O)O	x	x	-5%	i	x	-16%
Cc1cc2c(C(C)C)c(O)c(O)c(C=O)c2c(O)c1-c1c(C)cc2c(C(C)C)c(O)c(O)c(C=O)c2c1O	-17%	u	-14%	100µM*!	-26%	1µM*
NC(=NCCC[C@@H](N)C(=O)O)N[N+](=O)[O-]	x	x	-7%	i	x	1%
COc1cc2c(cc1O)C[C@@H]1c3c(cc(O)c(OC)c3-2)CCN1C	2%[15.4 µM]	1%[11.4 µM]	-8%[11.4 µM]	i	-1%[15.4 µM]	3%[11.4 µM]
c1ccc(Nc2ccc3ccccc3c2)cc1	1%	-8%	-2%	i	-2%	-17%
CO[C@H]1[C@H](O)[C@H](O[C@@H]2[C@H](Oc3cccc4c(O)c5c(=O)oc6ccc(C)c7c(=O)oc(c34)c5c67)O[C@@H](C)[C@H](O)[C@H]2O)O[C@@H](C)[C@@H]1O	0%[15.4 µM]	7%[11.4 µM]	3.2µM*	i	-2%[15.4 µM]	28%[11.4 µM]
C=CCN1C[C@H](C)N([C@H](c2ccc(C(=O)N(CC)CC)cc2)c2cccc(O)c2)C[C@H]1C	-3%	-1%[25.6 µM]	-4%	i	0%	40µM*
CC(C)N[C@@H](C)Cc1ccc(I)cc1	-3%	3%	3%	i	1%	-7%
O=C(O)c1cc[c]([Hg][S]c2ncnc3nc[nH]c23)cc1	1%[15.4 µM]	0.79µM*	-4%[11.4 µM]	i	0%[15.4 µM]	-10%[11.4 µM]
O=CN1C[C@H]2C[C@@H](C1)c1cccc(=O)n1C2	x	x	-2%	i	x	-20%
N#CS.N=C=S.N=C=S.[Cu].[NH2-].[NH2-].[NH2-].[NH2-].c1ccc2ncccc2c1	-1%[15.4 µM]	2.5µM*	-9%[11.4 µM]	i	0%[15.4 µM]	-4%[11.4 µM]
C[C@H]1C(=O)O[C@H]2CCN3CC=C(COC(=O)[C@](C)(O)[C@@]1(C)O)[C@H]23	x	x	4%	i	x	0%
O=c1ccc2cc(O[C@@H]3O[C@@H](CO)[C@@H](O)[C@@H](O)[C@H]3O)c(O)cc2o1	x	x	-8%	i	x	u
C=C(C)[C@@H]1CN[C@H](C(=O)O)[C@H]1CC(=O)O	x	x	-6%	i	x	-1%
C=C(C)CN1CC[C@@]23c4c5ccc(O)c4O[C@H]2c2[nH]c4ccccc4c2C[C@]3(O)[C@@H]1C5	-2%	-9%[25.6 µM]	-2%	i	2%	u
Fc1ccc(C(OCCN2CCN(CCCc3ccccc3)CC2)c2ccc(F)cc2)cc1	0%	-10%[25.6 µM]	-1%	i	-1%	u
SMILES	BRCT inh green	15-hLO inh	Pol III holo inh	YjeE inh	BRCT PPI red	Tau fil binding
NC(N)=Nc1ccc2[nH]c3c(c2c1)C[C@]1(O)[C@@H]2Cc4ccc(O)c5c4[C@]1(CCN2CC1CC1)[C@H]3O5	1%	1.3µM*	-8%	i	-1%	58%
O=C(CCCN1CCC2(CC1)C(=O)N(CCc1ccc(N=C=S)cc1)CN2c1ccccc1)c1ccc(F)cc1	x	x	5%	i	x	374%
CC(C)CC(N(C)C)C1(c2ccc(Cl)cc2)CCC1 (stereo not drawn)	0%	20µM*!	x	x	1%	x
COc1cc2c(cc1O)C[C@H]1c3c(cc(O)c(OC)c3-2)CCN1C	-2%[34.4 µM]	-15%[25.6 µM]	-5%	i	2%[34.4 µM]	40µM*!
CC1CCCCN1CC(=O)c1ccc2cc[nH]c2c1 (stereo not drawn)	5%	-21%	-1%	i	1%	25µM*
CN(C)c1ccc(N)cc1	0%	u	-8%	i	3%	13µM*
C[N+]1(C)[C@@H]2CC[C@H]1CC(OC(=O)c1c[nH]c3ccccc13)C2 (stereo partly drawn)	-2%	16µM*	-3%	i	-2%	-9%
COc1cc2c(cc1OC)[C@@H]1C(=O)c3ccc(OC)c(CC=C(C)C)c3OC1CO2 (stereo partly drawn)	0%	16µM*	x	x	-1%	x
C=CCN1CCc2cccc3c2[C@@H]1Cc1ccc(O)c(O)c1-3	-2%	u	-7%	i	-2%	-26%
CC(C)Nc1ccc(Nc2ccccc2)cc1	3%	u	-4%	100µM*	0%	16µM*
C#CCN1C(C)=C(C(=O)CCO)[C@@H](c2cccc(-n3oo3)c2)C(C(=O)OC)=C1C	-2%	-13%[25.6 µM]	-4%	i	-3%	40µM*
CN[C@H]1[C@H]2[C@H]3CCN2C[C@@H]1O3	x	x	-4%	i	x	u
CN1CCN(c2ccc(NC(=O)C(C)(C)C)cc2)CC1	-4%	6%	-2%	i	0%	4%
Cc1c2ccncc2c(C)c2c1[nH]c1ccccc12	-3%	-9%	7.9µM*	i	-5%	i
OC[C@H]1CCCN2CCCC[C@@H]12	x	x	-4%	i	x	u
